Pf growth 96h: P. falciparum growth inhibition at 96 hour, primary screen for plastid delayed-death inhibitors; P. falciparum luciferase reporter growth, 96 h; Potency, µM (top dose mostly 28.7 µM), without a hit: at the top dose activity change, negative = inhibition, most hits filed as inhibitors; actives 6.9% (n = 320,000)
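Compounds incubated with erythrocytes infected by luciferase-expressing P. falciparum (2% hematocrit, 0.05% parasitemia final) for 96 hours, 37 C in 5% CO2. Growth inhibition scored as decreased luciferase luminescence.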
AMA1-RON2 inh: AMA1-RON2 (P. falciparum) interaction inhibition; actives 0.2% (n = 360,000); AlphaScreen AMA1-biotinylated RON2 peptide binding; Potency, µM (titrated, usually from 58.2 µM), inactives show top-dose activity change, negative = inhibition, usual class: inhibitors;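 further: 0% = vehicle wells and -100% = peptide control; nearly all actives have a fitted effect of over 45% in size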
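AMA1 (3D7) with his tag at 25 nM final met compounds first, then biotinylated RON2 peptide at 25 nM; detection used donor plus acceptor beads, 10 µg/mL apiece, read by AlphaScreen after 30 min at room temperature.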
Pf growth 48h: P. falciparum growth inhibition at 48 hours (one generation); P. falciparum luciferase growth in erythrocytes, 48 h; Potency, µM (doses to about 28.7 µM), without a hit: top-dose activity change, negative = inhibition, usual class: inhibitors; actives 5.9% (n = 310,000)
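In quantitative HTS format, infected erythrocytes bearing luciferase-reporter parasites were treated for a single generation at 37 C. Luminescence after adding detection reagent served as the growth measure.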
HCV inh: HCV inhibition; actives 3.4% (n = 340,000); Huh7.5.1 HCVcc-Cre infection, luciferase reporter, 44 h; Potency, µM (series often up to 41.8 µM), for inactives: at the highest dose activity change, negative = inhibition, hits mostly inhibitors
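Cells seeded at 1,000/well and cultured 4 h, then compounds added followed by HCVcc-Cre virus (~0.5 moi). After 44 h further culture, luciferase substrate was added, plates held 15 min at room temperature, and luminescence read for 15 sec.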
* hit, by the source's call; ? = inconclusive; · = no result shown; [ ] = another dose, or the depositor's remark. A selection: hits, their analogues and other compounds. The true share with any hit is near 11%. The call rests on the fitted dose curve; in most records, active means well fitted curve in the direction sought with a large enough effect; inconclusive means small, poorly fitted or top-dose-only effect, or another doubt; inactive means no such curve, though single readings can be large; an effect the other way counts as inactive or inconclusive. Unless noted, on the % scale 0 is the no-effect control and ±100 the full control effect; potency means the concentration at half of the fitted maximal effect.

SMILES | Pf growth 96h | AMA1-RON2 inh | Pf growth 48h | HCV inh
Cc1nn(-c2ccc(Cl)cc2)c2[nH]c(=O)c(CNCc3ccc4c(c3)OCO4)cc12 | 121% | 71% | 0.37µM* | ?
COc1ccccc1NC(=S)N(Cc1ccc(C)cc1)Cc1cccnc1 | ? | 8% | 13% | 5%
Cc1c(C#N)c2ccccc2n1CC(=O)NCc1ccccc1 | -5% | 1% | ? | -4%
CCOc1ccc(NC(=O)C(CC)NC(=O)c2ccccc2CO)cc1 (stereo not given) | · | -10% | · | -9%
COc1cccc2c(=O)cc(C)n(CC(=O)Nc3ccc(C)c(C)c3)c12 | 0% | -11% | 0% | 5µM*
S=C(Nc1ccc(Cl)cc1)N(CCCN1CCOCC1)Cc1cccs1 | ? | -18% | -17% | 3%
COC(=O)c1ccc(CSc2nnc(NC(=O)C3CC(=O)N(c4ccc5c(c4)OCCO5)C3)s2)cc1 (stereo not given) | ? | 7% | 13% | 0%
C[n+]1c2n(c3ccccc31)N=C(c1ccc(-c3ccccc3)cc1)CS2 | ? | -8% | ? | 7.1µM*
COc1ccc(NC(=O)COC(=O)c2c(F)cccc2Cl)cc1OC | 175% | · | 128% | ·
C/C(=N\NC(=S)Nc1cc(S(=O)(=O)N2CCOCC2)ccc1Cl)c1ccc(N2CCOCC2)cc1 | 1.9µM* | 117% | 1.7µM* | -22%
S=c1[nH]nc(Cn2cnc3ccccc32)n1-c1ccccc1 | -20% | 14% | 6% | 13%
COc1ccccc1OCCNC(=O)c1ccccc1C | · | -24% | 23% | -12%
NNC(=O)CP(=O)(c1ccccc1)c1ccccc1 | 15% | 34% | -23% | 2%
CC(=O)n1cc([C@@H]2C=C(C(=O)NCc3ccccc3)O[C@H](OCCCCO)C2)c2ccccc21 | ? | 5% | ? | -16%
COc1cc(NC(=O)CCN2CCN(c3ccccc3OC)CC2)cc(OC)c1 | · | -5% | · | ·
COc1cc(NC(=O)CNc2cccc(S(=O)(=O)N3CCCC3)c2)cc(OC)c1 | ? | 5% | ? | ?
CCCNC1=C(C)C(=O)C2=C(C1=O)C(COC(N)=O)[C@]1(OC)C3NC3CN21 (stereo not given in full) | 0.19µM* | -20% | 1.3µM* | ?
CCCc1cc(=O)[nH]c(SCC(=O)NC2(C#N)CCCCC2)n1 | -20% | 4% | -23% | 4%
Cc1cc(Cl)c2oc(C(=O)N3CCOCC3)c(C)c2c1 | · | -3% | · | ·
CCOc1ccc2cc(C3CC(c4ccco4)=NN3S(=O)(=O)c3ccccc3)c(Cl)nc2c1 (stereo not given) | 13µM* | -10% | 15µM* | -26%
Cc1ccc(OCc2ccc(C(=O)Nc3c(C)nn(Cc4c(F)c(F)c(F)c(F)c4F)c3C)o2)c([N+](=O)[O-])c1 | ? | -11% | ? | 16µM*
Cc1cc(=O)oc2cc(OCC(=O)Nc3c(C)n(C)n(-c4ccccc4)c3=O)c(Cl)cc12 | 2% | -4% | -3% | ?
Cc1[nH]c2ccccc2c1C(=O)C(=O)N1c2ccccc2CC1C (stereo not given) | 12µM* | 7% | 6.6µM* | ?
CCOCCCNC(=O)c1cc(C)nn1-c1ccccc1 | 12µM* | 6% | 8% | 21%
O=C(O)CSc1nnc(-c2ccncc2)n1Cc1ccccc1 | 12% | 9% | · | 11%
SMILES | Pf growth 96h | AMA1-RON2 inh | Pf growth 48h | HCV inh
CN(C)C(=O)c1cccc(-c2cccc(-c3nc(C(=O)NCc4ccccc4)cc4c3[C@@H](CCO)N(S(=O)C(C)(C)C)C4)c2)c1 (stereo not given in full) | · | -10% | · | ·
O=S(=O)(c1ccc(S(=O)(=O)N2CCCC2)cc1)N1CCCCCC1 | -2%[5.75 µM] | 4% | -5% | 10%
O=C(NCCc1ccccc1)C(=O)NCC1OCCCN1S(=O)(=O)c1cccs1 (stereo not given) | 5% | 2% | -28% | 10%
COc1cccc(C(=O)Nc2cc(S(=O)(=O)N3CCOCC3)ccc2N2CCOCC2)c1 | · | 0% | · | -13%
CSc1nnc(-c2ccccc2Cl)n1N | 10µM* | -1% | 5% | 9%
COC(=O)c1ccc(Oc2nc(Nc3ccc(C)c(C)c3)nc(N(C)C)n2)cc1 | · | -6% | ? | 8.9µM*
COc1cccc(C2Nc3ccc4ccccc4c3C3=C2C(=O)CC(C)(C)C3)c1OCC(=O)O (stereo not given) | ? | -3% | ? | 11%
CCCC(=O)NC(c1ccc(Cl)cc1)c1ccc2cccnc2c1O (stereo not given) | -1% | 49% | ? | 1.8µM*
O=C(Nc1ccc(Cl)c(Cl)c1)c1cccc(S(=O)(=O)NCc2cccnc2)c1 | ? | 18% | 4% | 14µM*
CCn1c2ccccc2c2n[nH]c(=S)nc21 | -1% | 117% | 13%[0.00184 µM] | 2%
Cc1ccc(-c2nc3ccccc3n3c(C)nnc23)cc1 | 84% | · | -15% | ·
COc1ccc(N=Cc2sc3ccccc3c2Cl)cc1 | 32% | 2% | 32% | -7%
Cc1cccnc1C(NC(=O)C1CCN(Cc2ccc3ccccc3n2)CC1)c1ccc(Cl)cc1 (stereo not given) | · | 22% | · | ·
Cc1cc(=O)n2nc(N3CCCC(C(=O)N4CCOCC4)C3)sc2n1 (stereo not given) | 12µM* | -12% | 1% | 12%
O=C(COc1ccc(S(=O)(=O)N2CCOCC2)cc1)Nc1ccc(Br)cc1 | · | -9% | · | 10µM*
COc1ccc(C2CC(c3ccc4ccccc4c3)=NN2C(=O)CSc2ncccn2)cc1 (stereo not given) | 10µM* | -3% | ? | 0%
COc1ccc(/C=N/NC(=O)CNC(=O)c2ccncc2)cc1 | ? | 4% | 0% | 14%
COc1ccccc1CNC(=O)CS(=O)Cc1nc(-c2ccccc2C)oc1C (stereo not given) | 5.2µM* | 1% | · | 1%
CCn1c(Cc2c(C)[nH]c3ccccc23)nnc1SCC(=O)NCc1ccccc1 | ? | 19% | ? | 16%
CCN(CC)S(=O)(=O)c1cccc(NC(=O)c2ccccc2Br)c1 | ? | -13% | 10µM* | ?
COc1ccc(CCNC(=O)C(C)c2ccc([N+](=O)[O-])cc2)cc1 (stereo not given) | 8.3µM* | 30% | -10% | -8%
COc1ccc2c(Cl)c(C(=O)NCCCn3ccnc3)sc2c1Cl | ? | 6% | 10µM* | ?
Cc1ccc(NNc2c(C)nc3ccccc3nc2=O)cc1 | 19% | 1% | 16% | -9%
O=S(=O)(NCCN1CCOCC1)c1cc(Cl)ccc1Cl | 6.6µM* | 5% | 2% | 16%
CCCCCC/C(=N/O)c1ccccn1 | ? | 48% | 12µM* | -13%
C#Cc1ccc([C@@H]2C=C(C(=O)N3CCN(Cc4ccc5c(c4)OCO5)CC3)O[C@H](OCCCCO)C2)cc1 | 12µM* | -3% | ? | -15%[8.37 µM]
COc1ccc(OC)c(-n2c(CNC3CCN(Cc4ccccc4)CC3)nc3ccccc3c2=O)c1 | 12µM* | 2% | · | -1%

Compound activity (PubChem)
